Experimental data taken from the supplement of paper PMC10849652.
The full data set covers some 8,800 targets. This sample favours those with a hit. About 0.5% of all pairs of compound and target were hits.

Experiments:
Assay in all cases: log2 fold change, soluble protein after heating vs DMSO (PISA); higher = thermal stabilisation; K562 lysate, 10 uM; active = over 0.2 and 3.5 SD of the protein, either way, in both replicates (recomputed)
lapatinib = compound: CS(=O)(=O)CCNCc1ccc(-c2ccc3ncnc(Nc4ccc(OCc5cccc(F)c5)c(Cl)c4)c3c2)o1 [lapatinib]
Procedure, shortened: (§1)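 Log-two fold change in thermal stability relative to solvent controls is reported from duplicates. For each sample, crude K562 extract from dounce-homogenised pellets in PBS pH 7.4 with 1 mM MgCl2, at 1 mg/mL protein, was treated with 10 μM compound for 30 min. Aliquots heated for 3 min across 48°C-58°C were pooled, brought to 0.5% NP-40 at 4°C and cleared at 21,000xg for 90 min. The supernatant was quantified by TMTpro 16plex LC-MS/MS with channel sums equalised.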

pictilisib = compound: CS(=O)(=O)N1CCN(Cc2cc3nc(-c4cccc5[nH]ncc45)nc(N4CCOCC4)c3s2)CC1 [pictilisib]
Procedure, shortened: as §1

crizotinib = compound: C[C@@H](Oc1cc(-c2cnn(C3CCNCC3)c2)cnc1N)c1c(Cl)ccc(F)c1Cl [crizotinib]
Procedure, shortened: as §1

[1] = compound: C[C@H](C1=CC=C(C=C1)C(=O)NC2=C3C=CNC3=NC=C2)N
Procedure, shortened: as §1

duvelisib = compound: C[C@H](Nc1ncnc2nc[nH]c12)c1cc2cccc(Cl)c2c(=O)n1-c1ccccc1 [duvelisib]
Procedure, shortened: as §1

gandotinib = compound: Cc1cc(Nc2cc(CN3CCOCC3)c3nc(C)c(Cc4ccc(Cl)cc4F)n3n2)n[nH]1 [gandotinib]
Procedure, shortened: as §1

tozasertib = compound: Cc1cc(Nc2cc(N3CCN(C)CC3)nc(Sc3ccc(NC(=O)C4CC4)cc3)n2)n[nH]1 [tozasertib]
Procedure, shortened: as §1

doramapimod = compound: Cc1ccc(-n2nc(C(C)(C)C)cc2NC(=O)Nc2ccc(OCCN3CCOCC3)c3ccccc23)cc1 [doramapimod]
Procedure, shortened: as §1

bafetinib = compound: Cc1ccc(NC(=O)c2ccc(CN3CC[C@H](N(C)C)C3)c(C(F)(F)F)c2)cc1Nc1nccc(-c2cncnc2)n1 [bafetinib]
Procedure, shortened: as §1

[2] = compound: Cc1cccc(CC(=O)N2CCc3c2ccc(-c2cn(C)c4ncnc(N)c24)c3F)n1
Procedure, shortened: as §1

Measured: log2 fold change

COG7 (UniProt P83436)
Chain of UniProt P83436 (P83436 whole entry, looked up): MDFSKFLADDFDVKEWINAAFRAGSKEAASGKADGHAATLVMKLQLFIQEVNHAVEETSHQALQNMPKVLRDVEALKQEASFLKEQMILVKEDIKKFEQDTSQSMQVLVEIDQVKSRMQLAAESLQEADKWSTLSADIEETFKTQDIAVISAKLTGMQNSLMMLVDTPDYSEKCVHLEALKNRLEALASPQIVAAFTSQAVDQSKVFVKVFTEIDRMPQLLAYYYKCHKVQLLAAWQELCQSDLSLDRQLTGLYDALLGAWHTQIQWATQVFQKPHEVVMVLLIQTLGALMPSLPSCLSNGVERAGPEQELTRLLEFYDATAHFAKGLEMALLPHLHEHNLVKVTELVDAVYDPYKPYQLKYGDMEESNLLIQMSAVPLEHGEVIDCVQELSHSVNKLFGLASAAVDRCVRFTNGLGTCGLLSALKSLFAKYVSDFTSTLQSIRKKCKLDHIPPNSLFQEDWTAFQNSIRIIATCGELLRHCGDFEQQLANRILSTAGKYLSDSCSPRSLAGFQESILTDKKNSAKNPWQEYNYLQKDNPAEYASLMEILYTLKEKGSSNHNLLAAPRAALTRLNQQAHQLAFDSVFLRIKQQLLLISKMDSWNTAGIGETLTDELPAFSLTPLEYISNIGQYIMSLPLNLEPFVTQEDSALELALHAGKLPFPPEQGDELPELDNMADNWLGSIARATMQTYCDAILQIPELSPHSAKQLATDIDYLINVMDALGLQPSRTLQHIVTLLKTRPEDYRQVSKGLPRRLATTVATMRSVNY
inactive: lapatinib -0.014 | pictilisib -0.008 | crizotinib -0.025 | [1] -0.068 | duvelisib -0.01 | gandotinib -0.059 | tozasertib -0.028 | doramapimod 0.028 | bafetinib -0.044 | [2] 0.058

DDA1 (UniProt Q9BW61)
inactive: lapatinib 0.011 | pictilisib -0.025 | crizotinib 0.025 | [1] -0.013 | duvelisib -0.013 | gandotinib -0.019 | tozasertib -0.037 | doramapimod 0.013 | bafetinib 0.011 | [2] -0.062

DDX20 (UniProt Q9UHI6)
Chain of UniProt Q9UHI6 (Q9UHI6 whole entry, looked up): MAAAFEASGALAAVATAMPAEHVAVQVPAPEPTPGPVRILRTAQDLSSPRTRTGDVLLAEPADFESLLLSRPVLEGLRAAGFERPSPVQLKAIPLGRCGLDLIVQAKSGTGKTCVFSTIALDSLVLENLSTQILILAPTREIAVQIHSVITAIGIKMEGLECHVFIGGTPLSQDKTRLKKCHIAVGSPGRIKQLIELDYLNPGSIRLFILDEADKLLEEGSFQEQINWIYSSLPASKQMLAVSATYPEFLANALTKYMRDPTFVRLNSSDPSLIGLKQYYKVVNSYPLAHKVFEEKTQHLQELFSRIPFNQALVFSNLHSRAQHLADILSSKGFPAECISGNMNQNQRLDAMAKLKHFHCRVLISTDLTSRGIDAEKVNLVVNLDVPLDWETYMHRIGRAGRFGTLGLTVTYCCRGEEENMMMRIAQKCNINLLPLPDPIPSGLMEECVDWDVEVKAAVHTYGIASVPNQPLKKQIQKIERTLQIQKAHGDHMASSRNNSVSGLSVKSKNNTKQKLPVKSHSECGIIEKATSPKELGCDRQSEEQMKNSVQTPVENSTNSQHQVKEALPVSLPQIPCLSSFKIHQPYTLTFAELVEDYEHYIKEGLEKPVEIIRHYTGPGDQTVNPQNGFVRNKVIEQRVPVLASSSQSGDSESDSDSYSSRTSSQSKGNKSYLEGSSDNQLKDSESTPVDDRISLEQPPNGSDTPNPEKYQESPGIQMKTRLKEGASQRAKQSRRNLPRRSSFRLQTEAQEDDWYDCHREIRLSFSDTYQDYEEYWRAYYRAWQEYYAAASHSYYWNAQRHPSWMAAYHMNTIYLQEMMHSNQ
inactive: lapatinib -0.041 | pictilisib 0.024 | crizotinib -0.088 | [1] 0.029 | duvelisib 0.008 | gandotinib -0.137 | tozasertib -0.065 | doramapimod 0.015 | bafetinib -0.016 | [2] 0.054

CPT1A (UniProt P50416)
inactive: lapatinib 0.013 | pictilisib 0.014 | crizotinib 0.114 | [1] 0.009 | duvelisib 0.021 | gandotinib 0.057 | tozasertib 0.037 | doramapimod 0.038 | bafetinib -0.056 | [2] -0.027

CINP isoform 3 (UniProt Q9BW66)
Chain of UniProt Q9BW66 (Q9BW66 whole entry, looked up): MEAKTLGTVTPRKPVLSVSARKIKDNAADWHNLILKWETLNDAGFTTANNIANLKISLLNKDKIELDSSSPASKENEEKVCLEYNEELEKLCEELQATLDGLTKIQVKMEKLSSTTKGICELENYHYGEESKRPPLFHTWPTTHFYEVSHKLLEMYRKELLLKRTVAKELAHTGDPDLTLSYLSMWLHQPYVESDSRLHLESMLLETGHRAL
active: [1] -0.325
inactive: lapatinib -0.059 | pictilisib 0.011 | crizotinib -0.028 | duvelisib 0.062 | gandotinib 0.018 | tozasertib 0.056 | doramapimod 0.036 | bafetinib -0.059 | [2] 0.208

CNOT4 isoform 6 (UniProt O95628)
Chain of UniProt O95628 (O95628 whole entry, looked up): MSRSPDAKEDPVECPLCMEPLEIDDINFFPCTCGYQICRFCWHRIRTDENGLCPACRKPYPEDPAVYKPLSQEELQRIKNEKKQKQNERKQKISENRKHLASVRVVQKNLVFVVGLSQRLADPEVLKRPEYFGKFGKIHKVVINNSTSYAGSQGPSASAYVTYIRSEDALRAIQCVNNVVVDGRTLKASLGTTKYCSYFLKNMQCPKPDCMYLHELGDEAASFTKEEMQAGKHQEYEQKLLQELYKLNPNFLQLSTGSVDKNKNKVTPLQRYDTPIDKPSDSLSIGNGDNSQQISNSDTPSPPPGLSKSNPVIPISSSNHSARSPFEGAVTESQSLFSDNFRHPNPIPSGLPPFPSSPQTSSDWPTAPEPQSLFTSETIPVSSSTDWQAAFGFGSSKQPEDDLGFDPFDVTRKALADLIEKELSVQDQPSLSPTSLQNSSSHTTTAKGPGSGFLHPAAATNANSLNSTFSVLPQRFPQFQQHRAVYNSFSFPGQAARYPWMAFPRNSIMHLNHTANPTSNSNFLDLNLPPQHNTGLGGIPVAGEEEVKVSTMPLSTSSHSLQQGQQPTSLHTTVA
inactive: lapatinib 0.039 | pictilisib -0.06 | crizotinib 0.146 | [1] -0.093 | duvelisib -0.011 | gandotinib 0.075 | tozasertib -0.027 | bafetinib -0.054 | [2] 0.028
active: doramapimod -0.234

CHURC1 isoform 2 (UniProt Q8WUH1)
Chain of UniProt Q8WUH1 (Q8WUH1 whole entry, looked up): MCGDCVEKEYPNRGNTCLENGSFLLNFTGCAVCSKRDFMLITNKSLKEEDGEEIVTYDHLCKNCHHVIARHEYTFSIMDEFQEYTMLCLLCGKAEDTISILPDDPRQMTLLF
inactive: lapatinib 0.012 | pictilisib 0.043 | crizotinib -0.047 | [1] 0.026 | duvelisib 0.049 | gandotinib -0.014 | tozasertib -0.032 | doramapimod -0.01 | bafetinib -0.019 | [2] -0.001

DHCR7 (UniProt Q9UBM7)
Chain of UniProt Q9UBM7 (Q9UBM7 whole entry, looked up): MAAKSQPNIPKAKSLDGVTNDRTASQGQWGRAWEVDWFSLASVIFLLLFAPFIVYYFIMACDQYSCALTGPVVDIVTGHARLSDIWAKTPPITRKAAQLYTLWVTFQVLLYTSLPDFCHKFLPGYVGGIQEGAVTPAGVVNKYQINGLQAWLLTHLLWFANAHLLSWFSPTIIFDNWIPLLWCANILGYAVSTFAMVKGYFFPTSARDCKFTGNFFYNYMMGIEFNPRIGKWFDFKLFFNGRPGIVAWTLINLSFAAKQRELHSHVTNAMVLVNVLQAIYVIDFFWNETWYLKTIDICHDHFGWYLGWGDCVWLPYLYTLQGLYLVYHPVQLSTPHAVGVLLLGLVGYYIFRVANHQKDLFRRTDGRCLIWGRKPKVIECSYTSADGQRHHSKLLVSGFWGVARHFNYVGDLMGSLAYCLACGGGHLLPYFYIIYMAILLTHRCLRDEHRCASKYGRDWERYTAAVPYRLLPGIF
active: gandotinib -0.215
inactive: lapatinib -0.092 | pictilisib -0.039 | crizotinib -0.103 | [1] -0.024 | duvelisib 0.067 | tozasertib -0.01 | doramapimod 0.002 | bafetinib 0.024 | [2] 0.013

COQ8A (UniProt Q8NI60)
Chain of UniProt Q8NI60 (Q8NI60 whole entry, looked up): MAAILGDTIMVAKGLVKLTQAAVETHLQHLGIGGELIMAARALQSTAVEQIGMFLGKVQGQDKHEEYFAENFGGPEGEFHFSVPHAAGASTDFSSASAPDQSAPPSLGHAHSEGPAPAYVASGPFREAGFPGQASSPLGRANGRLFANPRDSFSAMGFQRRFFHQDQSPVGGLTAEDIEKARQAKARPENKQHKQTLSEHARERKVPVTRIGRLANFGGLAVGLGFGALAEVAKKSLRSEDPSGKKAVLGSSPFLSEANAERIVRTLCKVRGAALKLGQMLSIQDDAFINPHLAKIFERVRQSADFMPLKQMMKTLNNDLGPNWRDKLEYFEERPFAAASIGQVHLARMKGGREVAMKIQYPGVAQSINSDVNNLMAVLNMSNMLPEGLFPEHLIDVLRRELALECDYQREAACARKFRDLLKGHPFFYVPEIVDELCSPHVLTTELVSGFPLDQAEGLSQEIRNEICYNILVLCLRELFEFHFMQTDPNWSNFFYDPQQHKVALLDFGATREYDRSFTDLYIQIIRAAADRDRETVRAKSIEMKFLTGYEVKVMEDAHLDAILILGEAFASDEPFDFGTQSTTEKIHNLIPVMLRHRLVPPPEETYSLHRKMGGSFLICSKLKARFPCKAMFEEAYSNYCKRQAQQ
inactive: lapatinib 0.004 | pictilisib 0.025 | crizotinib 0.106 | [1] -0.078 | duvelisib -0.095 | gandotinib 0.126 | tozasertib 0.023 | doramapimod -0.059 | bafetinib 0.041 | [2] -0.042

CKAP2 (UniProt Q8WWK9)
Chain of UniProt Q8WWK9 (Q8WWK9 whole entry, looked up): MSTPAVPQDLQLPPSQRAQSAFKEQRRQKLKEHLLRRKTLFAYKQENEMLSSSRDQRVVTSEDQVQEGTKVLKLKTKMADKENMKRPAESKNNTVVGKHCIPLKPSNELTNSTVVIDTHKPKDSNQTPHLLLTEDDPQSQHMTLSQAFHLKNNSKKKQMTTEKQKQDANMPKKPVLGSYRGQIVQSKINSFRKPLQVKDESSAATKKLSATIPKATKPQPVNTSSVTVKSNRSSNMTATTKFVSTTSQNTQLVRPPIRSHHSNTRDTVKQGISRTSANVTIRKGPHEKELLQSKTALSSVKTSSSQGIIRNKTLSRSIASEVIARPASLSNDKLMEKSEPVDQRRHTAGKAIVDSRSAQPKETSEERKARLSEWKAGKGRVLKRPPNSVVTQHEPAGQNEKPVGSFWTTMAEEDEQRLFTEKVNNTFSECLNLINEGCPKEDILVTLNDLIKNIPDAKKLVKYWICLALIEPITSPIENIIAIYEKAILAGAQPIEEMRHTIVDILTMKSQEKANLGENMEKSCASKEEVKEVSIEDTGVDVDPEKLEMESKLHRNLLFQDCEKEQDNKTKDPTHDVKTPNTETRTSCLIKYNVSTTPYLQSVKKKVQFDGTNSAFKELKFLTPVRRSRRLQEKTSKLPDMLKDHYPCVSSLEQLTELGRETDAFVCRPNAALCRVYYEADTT
inactive: lapatinib -0.004 | pictilisib -0.02 | crizotinib -0.027 | [1] 0.064 | duvelisib 0.016 | gandotinib 0.016 | tozasertib 0.034 | doramapimod -0.001 | bafetinib 0.019 | [2] -0.009

CMTM3 (UniProt Q96MX0)
Chain of UniProt Q96MX0 (Q96MX0 whole entry, looked up): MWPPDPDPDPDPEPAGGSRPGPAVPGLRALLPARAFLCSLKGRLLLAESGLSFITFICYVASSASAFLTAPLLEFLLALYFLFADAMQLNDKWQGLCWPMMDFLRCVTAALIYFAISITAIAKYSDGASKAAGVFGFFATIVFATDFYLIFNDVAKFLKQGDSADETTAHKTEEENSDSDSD
inactive: lapatinib -0.027 | pictilisib 0.029 | crizotinib -0.069 | [1] 0.023 | duvelisib -0.052 | gandotinib 0.016 | tozasertib 0.042 | doramapimod 0.025 | bafetinib -0.057 | [2] -0.059

DEF6 (UniProt Q9H4E7)
inactive: lapatinib -0.021 | pictilisib 0.057 | crizotinib -0.095 | [1] -0.049 | duvelisib 0.013 | gandotinib 0.032 | tozasertib 0.009 | doramapimod 0 | bafetinib 0.151 | [2] 0.188

CNIH4 (UniProt Q9P003)
Chain of UniProt Q9P003 (Q9P003 whole entry, looked up): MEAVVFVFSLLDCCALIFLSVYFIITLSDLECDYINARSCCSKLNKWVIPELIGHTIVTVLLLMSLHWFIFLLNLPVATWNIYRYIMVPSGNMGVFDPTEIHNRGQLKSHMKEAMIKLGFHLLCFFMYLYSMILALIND
inactive: lapatinib 0.005 | pictilisib -0.139 | crizotinib -0.055 | duvelisib 0.092 | tozasertib -0.06 | doramapimod -0.082 | bafetinib -0.248

CSK (UniProt P41240)
inactive: lapatinib -0.022 | pictilisib -0.017 | crizotinib 0.259 | [1] -0.075 | duvelisib -0.026 | gandotinib 0.377 | tozasertib 0.098 | doramapimod -0.005 | bafetinib 0.41 | [2] 0
